According to PubChem BioAssay AID597 (National Center for Advancing Translational Sciences (NCATS), 2007):
The campaign covered roughly 68,000 compounds. About 60 (0.09%) were called active. The call rests on the fitted dose curve; in most records, active means well fitted curve in the direction sought with a large enough effect; inconclusive means small, poorly fitted or top-dose-only effect; inactive means flat fitted curve, though single readings scatter. A selection follows.

Experiment: qHTS Assay for Epigenetic Modulators; further: % of control where 0% means no effect
Conditions: mouse C127i GFP locus derepression, cytometry, 30 h; series mostly up to 46.1 µM
Excerpt: NIH Molecular Libraries Screening Centers Network [MLSCN] NIH Chemical Genomics Center [NCGC] MLSCN Grant: 1 X01 MH079860-01 Assay Provider: Elisabeth D. Martinez, University of Texas SW Medical Center NCGC Assay Overview: The Locus Derepression assay detects the derepression of a GFP reporter that is stably integrated in a region of the genome of murine c127i mammary cells that is presumably silenced. GFP transcription in this construct is controlled by a CMV promoter, which normally is strong and constitutively active. However, this line was selected for lack of constitutive expression of the GFP protein. GFP production can be induced by incubating the cells with histone deacetylase or DNA methyltransferase inhibitors. Compounds that cause derepression of the locus to express GFP are identified by enumerating GFP positive cells using a laser-scanning microplate cytometer. For further details of this screen and follow-up characterization, see R.L. Johnson, W. Huang, A. Jadhav, C.P. Austin, J. Inglese, E.D. Martinez, A Quantitative High-Throughput Screen Identifies Potential Epigenetic Modulators of Gene Expression, Analytical Biochemistry (2008) 375(2):237-48.
NCGC Assay Protocol Summary: Two hundred and fifty cells in 5 uL per well were dispensed into black, clear-bottom 1536-well plates. Twenty-three nL compound was transferred to the assay plate and cells were incubated 30 hours at 37 C. Medium was removed, cells were washed two times with PBS, and GFP-positive cells were enumerated as fluorescent objects between the sizes of 20 to 120 um width and depth using an Acumen Explorer. Keywords: NIH Roadmap, MLSCN, MLI, MLSMR, qHTS, NCGC, qHTS, HDAC, DNMT, HAT, DNA methyltransferases, histone acetyl transferases, histone deacetylases

GFP derepression (activation), inactive:
COc1ccc(CNC(=O)C2CCN(S(=O)(=O)N3CCOCC3)CC2)cc1, COc1ccc(C(CC(=O)O)NC(=O)Cc2ccccc2)cc1 (stereo not drawn), COC(=O)c1ccc(N(CC(=O)NC2CCCC2)C(=O)CNC(=O)c2ccco2)cc1, COc1ccc2[nH]c3c(=O)n(Cc4ccco4)cnc3c2c1, CCCSc1nc2c(c(=O)n(C)c(=O)n2C)n1Cc1ccc(C)cc1, O=C(CN1CCN(C(=O)c2cccc(F)c2)CC1)Nc1ccccc1F, Cc1cc(N(C)C)cc(C)[n+]1[O-], O=C(c1cccc(F)c1)N1CCC2(CCCN(Cc3ccncc3)C2)CC1 0% [at 9.22 µM], O=c1[nH]c(=O)n([C@H]2C[C@H](O)[C@H](CO)O2)cc1Br, Cc1cccc(NC(=O)CSc2nc3c(c(=O)[nH]2)CCC3)c1C, Cc1nn(-c2ccccc2)c2[nH]c(C(F)(F)F)cc(=O)c12, COC(=O)c1cc(C(=O)OC)cc(N2C(=O)CC(N3CCN(c4ccccc4)CC3)C2=O)c1 (stereo not drawn), CSCCC(NS(=O)(=O)/C=C/c1ccccc1)C(=O)N1CCC(C)CC1 (stereo not drawn), C=CCc1cccc2cc(C(=O)OCC)c(=O)oc12, COC(=O)c1ccc(CSc2ccccc2C)o1, CCN(c1ccccc1)S(=O)(=O)c1cccc(C(=O)O)c1, COCCn1c(=O)c(-c2cccs2)nc2cnc(N3CCN(C)CC3)nc21 -2.7% [at 9.22 µM], CN(Cc1ccco1)c1ncncc1-c1ccoc1 3.4% [at 9.22 µM], CN/C(=C\[N+](=O)[O-])NCCSCc1csc(CN(C)C)n1, Cc1cccc(Cn2c(N3CCN(c4ccccc4)CC3)nc3c2c(=O)n(C)c(=O)n3C)c1, O=C(c1ccc(=O)[nH]c1)N(Cc1ccco1)C1(C(=O)NC2CCCCC2)CCCCC1, CCCCC(CC)C(=O)Nc1ccc(Cl)cn1 (stereo not drawn), O=C(Nc1ccccc1)N[C@H]1C[C@H](C(=O)O)Nc2cc(Cl)cc(Cl)c21, CC1(C)CC(=O)c2cc(OCC(=O)NCC3CCCO3)ccc2O1 (stereo not drawn), COc1ccccc1CN1CC2(CCN(S(=O)(=O)c3ccccc3)CC2)C1 -2.3% [at 9.22 µM], COc1ccc2[nH]c3cc4c(=O)c5cc(OC)ccc5[nH]c4cc3c(=O)c2c1 1.1% [at 9.22 µM], Oc1c(C(c2ccccn2)N2CCOCC2)ccc2cccnc12 (stereo not drawn), Cc1ccc(C(c2nnnn2C(C)(C)C)N2CCc3ccccc3C2)cc1 (stereo not drawn), CCOC(=O)C1(C(F)(F)F)N=C(N(C)C)OC(N(C)C)=N1, CCC[C@H]1C(=O)N2C(N(C)C)=Nc3ccc(C)cc3N2C1=O, Cc1cc(N2CCCCC2)nc2ccc(Cc3ccc4nc(N5CCCCC5)cc(C)c4c3)cc12 -2.2% [at 9.22 µM], CCOCC(=O)Nc1cc(OC)c(Cl)cc1OC, COCc1nc2ccccc2n1Cc1ccccc1Br, O=C(NC1CCCCC1)n1c(=O)oc2cc(S(=O)(=O)N3CCCCC3)ccc21, COCCn1c(=O)c(-c2cccs2)nc2cncnc21 2.3% [at 9.22 µM], O=C(COC(=O)c1ccc2c(c1)OCCO2)NCc1ccccc1, Cc1ccccc1-c1nc(N(C)Cc2ccco2)c2ccccc2n1 -2.9% [at 9.22 µM], COCCn1c(=O)c(-c2ccc(OC)cc2)nc2cnc(Oc3cccc(Cl)c3)nc21 -2.7% [at 9.22 µM], O=c1c(-c2ccc(F)cc2)nc2cnc(N3CCOCC3)nc2n1-c1ccccc1 2.3% [at 9.22 µM], NC(=O)C1(N2CCCCC2)CCN(C(=O)c2ccc(C#Cc3ccccc3)o2)CC1, Nc1ccc(-c2nnc(-c3ccc(-c4ccccc4)cc3)o2)cc1, COc1ccc(Cl)cc1NC(=O)C1CC(=O)N(c2ccc(F)cc2)C1 (stereo not drawn), CC1C(c2ccccc2)=[N+]([O-])C2(CCCC2)N1O (stereo not drawn), S=c1c2[nH]cnc2ncn1CCSc1ncnc2nc[nH]c12 3.4% [at 9.22 µM], CN1CCN(c2ncncc2-c2ccc(C(=O)N(C)C)cc2)CC1 -2.3% [at 9.22 µM], CCCCCNC(=O)Cc1ccc(OC)cc1, COC(=O)c1ccc(CSc2nncn2C)cc1, CC(C)(C)NC(=O)NC(=O)COC(=O)Cn1c(C(F)(F)F)nc2ccccc21, CC(C)[C@H](CO)Nc1nc(Nc2cc(N)cc(Cl)c2)c2ncn(C(C)C)c2n1, C[C@@H](N)[C@@H](C)Cc1ccccc1 0% [at 9.22 µM], Cc1cc(NC(=O)CCC(=O)N(c2ccccc2)C(C(=O)NC2CCCC2)c2ccncc2)no1 (stereo not drawn), COc1ccc(C(=O)N2CCC3(CCCN(C(c4ccccc4)c4ccccc4)C3)CC2)cc1 -2.3% [at 9.22 µM], COc1ccc(-c2cc(C(F)(F)F)n3nc(C(=O)N4CCOCC4)c(Cl)c3n2)cc1, O=C(CS(=O)(=O)c1cn(Cc2cccc(F)c2)c2ccccc12)N1CCCCC1, O=C(O)c1ccc(COc2c(F)c(F)cc(F)c2F)o1, Cc1ccc(Oc2nc3ccccc3n3c(C)nnc23)cc1, CCC(c1nnnn1C1CCCC1)N1CCN(C(=O)c2ccco2)CC1 (stereo not drawn), O=C(COc1ccc(F)cc1)N(CC1=CCS(=O)(=O)C1)c1ccccc1, Cc1ccc(S(=O)(=O)N2CCC(C(=O)N[C@@H](C)C(=O)NCCc3ccccc3)CC2)cc1, O=C(N1CCOCC1)N1CCOCC1, CC(C)Cc1nc(N2CCOCC2)c(C#N)c2c1CCC2, CCCCCCCCCCCC(=O)O[C@H](CC(=O)O)C[N+](C)(C)C, Cc1noc(C)c1-c1nc(Nc2ccccc2)c2ccccc2n1 -2.9% [at 9.22 µM], O=C(O)c1nn(-c2ccc(Cl)cc2)c2c1C(=O)c1ccccc1C2=O 4.5% [at 9.22 µM], Fc1ccccc1OCCCCn1cncn1, O=[n+]1c2c(n([O-])c3cc(Br)ccc31)CCC2, COC(=O)[C@H]1[C@H]2C[C@H]3c4[nH]c5ccccc5c4CCN3C[C@@H]2CC[C@@H]1O, CCOC(=O)c1cc2occc2n1CC(=O)N1CCN(C(=O)c2ccco2)CC1, Cc1cc2c(cc1C)NC1=C(N2)O[C@H](c2c[nH]c3ccc(COc4ccccc4)cc23)C1=O 2.2% [at 9.22 µM], NC(=NC(=O)c1ccccc1)C1=C(O)CCC1=O, COc1ccc(-n2c(SC)nc(O)cc2=O)cc1, O=C(CSc1ncccn1)NC(=O)NCc1ccccc1, NCCCNCCCCN(CCCN)/[N+]([O-])=N/O, Cn1cccc1C(=O)N1CCC[C@@]2(CCN(Cc3nccs3)C2)C1 4.6% [at 9.22 µM], COCCn1c(=O)c(-c2ccccc2)nc2cnc(N3CCOCC3)nc21 -2.7% [at 9.22 µM], Cn1c(=NC(=O)CSCC(=O)N2CCOCC2)sc2ccccc21, Cc1ccc2[nH]c(=O)c(COC(=O)c3ccccn3)cc2c1, CCOC(=O)c1[nH]c2ccc(C)cc2c1N=C(C)N(C)C, Cc1cc(C(=O)CC#N)c(C)n1CC(F)(F)F, Cc1ccc(NC(=O)c2cccc(N(C)C)c2)cc1NC(=O)c1ccc(O)cc1, CCON=C1C(C)(C)C(C)(C)C(C)(C)C1(C)C 6.6% [at 9.22 µM], Cc1ccc(S(=O)(=O)N(C)CC(=O)N2CCc3ccccc32)cc1, COc1cccc(-c2cc(NCCc3c[nH]c4ccc(OC)cc34)ncn2)c1 5.1% [at 9.22 µM], CC(C)c1ccc2c(c1)c(SC(C)(C)C)c(CC(C)(C)C(=O)O)n2Cc1ccc(Cl)cc1, C#CCCCCCCCCCCCCCCCC(=O)O, N#CCCn1c(=O)c(-c2cc(F)cc(F)c2)nc2cnc(Oc3ccccc3)nc21 -4.9% [at 9.22 µM], CCOc1cccc(NC(=O)CC#N)c1, O=C1c2ccccc2C(Nc2ccc3c(c2)OCCO3)N1Cc1ccco1 (stereo not drawn), CCNCCCNCCCNCCCNCC, N#CC1=C(SCc2ccccc2)NC(=O)C(C#N)C12CCCC2 (stereo not drawn), O=C(c1cccc(F)c1)N1CCC2(CC1)CCN(c1ccccc1)CC2 -1.6% [at 9.22 µM], COc1ccc(OCC(=O)OCC(=O)Nc2ccc(S(=O)(=O)N3CCCCC3)cc2)cc1, O=S(=O)(O)c1ccc(O)c2ncccc12.O=S(=O)(O)c1ccc(O)c2ncccc12.[Zn] 2.3% [at 9.22 µM], Cc1cccc(CNc2ccnc(-c3cccnc3)n2)c1 0% [at 9.22 µM], N#CCCN1CCN(S(=O)(=O)c2ccc(S(=O)(=O)NC3CCCCC3)cc2)CC1, Cc1ccc(-c2nn(CC(C)(C)C)c3ncnc(N)c23)cc1, CCn1c(Cc2ccccc2)nnc1SCC(=O)Nc1ccccc1, CCc1c(C)[nH]c(=S)c(C#N)c1C, COc1ccc(C)cc1NC(=O)CSc1nc(SC)ns1, CN(C)c1cc[n+](Cc2ccccc2)cc1, Nc1nnc(C2CCCC2)s1, CN(c1nc2ccccc2n2c(-c3ccco3)nnc12)S(=O)(=O)c1ccccc1, CN1CCN(CC(O)COCc2ccc3c(c2)OCO3)CC1 (stereo not drawn)
